Results on 9 compounds are retold here after PubChem BioAssay (Tox21).

Molecules are shown by their SMILES. A number with no mark means an inactive call. Results filed as inconclusive are left out. Active and inactive are the calls of the source. Unless noted, the call rests on the fitted dose curve; in most records, active means well fitted curve in the direction sought with a large enough effect in the repeat runs; inconclusive means weak or mixed curves; inactive means no such curve, though single readings can be large; an effect the other way counts as inactive or inconclusive.

A short description of experiment [1]: A CellTox Green Cytotoxicity Assay to monitor cytotoxicity in HepG2 cells - 0 hour (AID 1224882). Further: nearly all actives have a fitted effect of over 35% in size. An outline of the steps: (§1)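 Measurements at 0, 8, 16, 24, 32 and 40 h of treatment captured CellTox Green fluorescence in HepG2 cells that had been co-plated with reagent and preincubated 5 h at 37 C/5% CO2.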
Experiment [2] in a line: A CellTox Green Cytotoxicity Assay to monitor cytotoxicity in HepG2 cells - 32 hour (AID 1224883). Further: nearly all actives have a fitted effect of over 50% in size. An outline of the steps:
as §1

A short description of experiment [3]: A CellTox Green Cytotoxicity Assay to monitor cytotoxicity in HEK293 cells - 8 hour (AID 1224884). Further: nearly all actives have a fitted effect of over 35% in size. An outline of the steps:
(§2)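 Tox21 screen in HEK293: membrane-impermeant cyanine dye fluoresces on binding dead-cell DNA; compound pinned 5 h post-seeding, plates held at 37 C, signal read repeatedly through 40 h.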

A short description of experiment [4]: qHTS RealTime-Glo MT Cell Viability Assay in HepG2 cells - 16 hour (AID 1224885). Further: nearly all actives have a fitted effect of over 50% in size. An outline of the steps: (§3)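 Viability was tracked continuously by NanoLuc luminescence from prosubstrate reduced by living HepG2 cells, at successive time points over 40 h of compound exposure. Cells with reagent were preincubated 5 h at 37 °C before compound addition.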
In general terms: In qHTS, concentration-response curves come from the screen itself.

Experiment [5] is described as follows: qHTS RealTime-Glo MT Cell Viability Assay in HEK293 cells - 24 hour (AID 1224886). Further: nearly all actives have a fitted effect of over 50% in size. Further: potency means the concentration at half of the fitted maximal effect. An outline of the steps:
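Viability tracked continuously by luminescence as live cells reduce a prosubstrate for NanoLuc; HEK293 cells preincubated 5 h, compound-treated at 37 C, and read at 0, 8, 16, 24, 32 and 40 h.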

The nature of experiment [6]: qHTS RealTime-Glo MT Cell Viability Assay in HEK293 cells - 8 hour (AID 1224887). Further: top concentration of the series differs between compounds; nearly all actives have a fitted effect of over 50% in size. An outline of the steps:
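HEK293 + NanoLuc + prosubstrate, 600 cells/well; 5 h, 37 C/5% CO2; compound 23 nL in DMSO by pintool; 37 C; luminescence read at 0, 8, 16, 24, 32 and 40 h time points.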

A short description of experiment [7]: A CellTox Green Cytotoxicity Assay to monitor cytotoxicity in HEK293 cells - 16 hour (AID 1224888). Further: nearly all actives have a fitted effect of over 35% in size. An outline of the steps:
as §2

Experiment [8] can be described thus: qHTS RealTime-Glo MT Cell Viability Assay in HepG2 cells - 0 hour (AID 1224889). Further: nearly all actives have a fitted effect of over 50% in size. An outline of the steps:
as §3

The nature of experiment [9]: A CellTox Green Cytotoxicity Assay to monitor cytotoxicity in HepG2 cells - 8 hour (AID 1224890). Further: nearly all actives have a fitted effect of over 45% in size. An outline of the steps: as §1
Experiment [10] can be described thus: qHTS assay to identify small molecule antagonists of the estrogen receptor alpha (ER-alpha) signaling pathway using the BG1 cell line in the presence of 0.1 nM 17-beta-estradiol - cell viability counter screen (AID 1259241). Further: nearly all actives have a fitted effect of over 40% in size. An outline of the steps:
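Live-cell protease activity (CellTiter-Fluor fluorescence, 30 min) was read in the same wells after VM7Luc4E2 cells had been exposed to compounds with 0.1 nM 17beta-estradiol for 22 hr at 37C.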

A short description of experiment [11]: qHTS assay to identify small molecule antagonists of the androgen receptor (AR) signaling pathway using the MDA cell line in the presence of 0.5 nM R1881 - cell viability counter screen (AID 1259242). Further: nearly all actives have a fitted effect of over 45% in size. An outline of the steps:
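Concentration-response screen of compounds for toxicity in MDA-kb2 reporter cells: 16 hr at 37C with 0.5 nM R1881, endpoint live-cell protease fluorescence measured in the reporter wells.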

Experiment [12] deals with Estrogen receptor (Homo sapiens) (UniProt P03372). Kind of experiment: qHTS assay to identify small molecule antagonists of the estrogen receptor alpha (ER-alpha) signaling pathway using the BG1 cell line in the presence of 0.1 nM 17-beta-estradiol (AID 1259244). Further: nearly all actives have a fitted effect of over 50% in size. An outline of the steps:
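Compounds were tested against 0.1 nM (final) 17beta-estradiol in VM7Luc4E2 cells, which express full-length ER-alpha and an ERE-luciferase reporter; luminescence was recorded following 22 h exposure.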

Experiment [13] is described as follows: qHTS assay to identify small molecule HDAC inhibitors (AID 1259364).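 Further: wild-type HCT-116 cells with endogenous class I/II HDAC activity; top concentration of the series differs between compounds; nearly all actives have a fitted effect of over 45% in size.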 An outline of the steps:
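Screening used wild-type human colon HCT-116 cells incubated overnight, dosed with compounds for 2 hours, and assayed with a homogeneous luminogenic HDAC I/II reagent for 30 minutes at room temperature.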

The nature of experiment [14]: qHTS assay to identify small molecule HDAC inhibitors - cell viability counter screen (AID 1259365). An outline of the steps:
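HCT-116 (wild type), 1,500 cells/well, overnight 37C/5% CO2; compound in DMSO 2hr; CellTiter-Glo 30min RT; luminescence read.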

The nature of experiment [15]: qHTS assay to identify small molecule agonists of the sonic hedgehog signaling (Shh) pathway - cell viability counter screen (AID 1259366). Further: nearly all actives have a fitted effect of over 50% in size. An outline of the steps: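 CellTiter-Fluor fluorescence read-out, 1 hr at 37C, added after 23hr compound exposure. Cells: 3T3 Gli1-Luc, an NIH/3T3 clone with stably integrated Gli1-Luc reporter, plated 4hr before compound.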
Experiment [16] can be described thus: qHTS assay to identify small molecule agonists of the sonic hedgehog signaling (Shh) pathway (AID 1259368; calls by dose curve;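 further: NIH/3T3-derived 3T3Gli1-Luc cells carrying a stable Gli1-driven firefly luciferase reporter; series mostly up to about 92 µM; nearly all actives have a fitted effect of over 15% in size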). An outline of the steps:
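Hedgehog pathway agonism scored by increased firefly luciferase luminescence in 3T3Gli1-Luc cells treated 24 hr at 37 C; detection used a 30 min room-temperature reagent incubation.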

The target of experiment [17] is Androgen receptor (Homo sapiens) (UniProt P10275). Kind of experiment: qHTS assay to identify small molecule antagonists of the androgen receptor (AR) signaling pathway using the MDA cell line in the presence of 0.5 nM R1881 (AID 1259243). Further: nearly all actives have a fitted effect of over 50% in size. Further: potency means the concentration at half of the fitted maximal effect. An outline of the steps: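 With R1881 held at 0.5 nM (final), compound effects on MMTV-luciferase expression in MDA-kb2 cells were scored by luminescence after a 16 hr, 37C incubation.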
Androgen receptor (Homo sapiens), sequence (P10275 whole entry, looked up): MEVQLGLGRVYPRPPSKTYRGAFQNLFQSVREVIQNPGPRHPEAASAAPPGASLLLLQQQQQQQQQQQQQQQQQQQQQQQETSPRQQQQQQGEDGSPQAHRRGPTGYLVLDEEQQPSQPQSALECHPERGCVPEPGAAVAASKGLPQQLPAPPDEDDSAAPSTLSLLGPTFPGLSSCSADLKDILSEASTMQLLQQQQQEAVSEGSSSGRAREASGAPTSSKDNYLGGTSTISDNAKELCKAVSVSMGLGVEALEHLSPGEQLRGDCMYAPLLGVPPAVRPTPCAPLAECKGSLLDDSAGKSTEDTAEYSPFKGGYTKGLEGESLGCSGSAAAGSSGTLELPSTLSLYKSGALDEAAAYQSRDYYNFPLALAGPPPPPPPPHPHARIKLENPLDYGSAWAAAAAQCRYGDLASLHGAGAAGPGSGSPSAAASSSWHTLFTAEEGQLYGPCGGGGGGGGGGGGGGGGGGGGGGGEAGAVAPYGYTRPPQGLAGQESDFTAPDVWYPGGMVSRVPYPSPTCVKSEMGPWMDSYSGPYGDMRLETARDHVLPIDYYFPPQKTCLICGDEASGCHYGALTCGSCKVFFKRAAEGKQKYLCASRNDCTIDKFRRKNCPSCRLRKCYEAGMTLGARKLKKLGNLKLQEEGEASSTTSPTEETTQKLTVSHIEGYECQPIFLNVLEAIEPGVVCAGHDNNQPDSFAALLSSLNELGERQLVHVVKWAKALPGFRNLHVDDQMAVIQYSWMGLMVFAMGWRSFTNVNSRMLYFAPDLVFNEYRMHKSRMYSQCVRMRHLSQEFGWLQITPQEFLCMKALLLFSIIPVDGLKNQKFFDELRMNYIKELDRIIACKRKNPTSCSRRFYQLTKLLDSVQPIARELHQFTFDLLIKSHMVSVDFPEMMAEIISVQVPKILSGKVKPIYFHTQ

Experiment [18] is described as follows: qHTS assay to identify small molecule antagonists of the sonic hedgehog signaling (Shh) pathway - cell viability counter screen (AID 1259367). Further: nearly all actives have a fitted effect of over 55% in size. An outline of the steps:
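Fluorescence read-out (CellTiter-Fluor, 1 hr at 37C) taken after 23 hr compound treatment of 3T3 Gli1-Luc cells stimulated with conditioned medium. Cells were seeded at 2,000 per well and pre-incubated 4 hr.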

Experiment [19] is described as follows: qHTS assay to identify small molecule phospholipidosis (PLD) inducers (AID 1259344; active means well fitted curve in the direction sought with a large enough effect; an effect the other way counts as inactive or inconclusive). An outline of the steps:
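Read-out is LipidTOX Red fluorescence (ex 595/em 615) imaged in HepG2 cells after 24 h compound exposure at 37 C, with Hoechst nuclear counterstain (ex 352/em 461) allowing per-cell normalisation.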

Estrogen receptor (Homo sapiens), sequence (P03372 whole entry, looked up): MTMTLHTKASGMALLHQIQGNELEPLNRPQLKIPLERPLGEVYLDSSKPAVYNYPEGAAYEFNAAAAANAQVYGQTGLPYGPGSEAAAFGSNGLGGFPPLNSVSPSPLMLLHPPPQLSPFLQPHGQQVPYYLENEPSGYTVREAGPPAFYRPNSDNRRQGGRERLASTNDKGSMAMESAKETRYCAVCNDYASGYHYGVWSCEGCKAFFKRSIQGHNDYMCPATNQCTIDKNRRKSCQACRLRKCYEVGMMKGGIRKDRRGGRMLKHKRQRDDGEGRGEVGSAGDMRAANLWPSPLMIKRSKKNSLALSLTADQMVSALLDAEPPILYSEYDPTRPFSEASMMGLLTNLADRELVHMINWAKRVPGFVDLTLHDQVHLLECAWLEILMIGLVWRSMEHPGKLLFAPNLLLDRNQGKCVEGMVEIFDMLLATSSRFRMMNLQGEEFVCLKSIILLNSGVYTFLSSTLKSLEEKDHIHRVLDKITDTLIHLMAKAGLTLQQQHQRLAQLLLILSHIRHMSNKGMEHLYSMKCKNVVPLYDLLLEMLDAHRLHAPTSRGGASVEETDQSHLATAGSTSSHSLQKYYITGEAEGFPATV

On to `CCNS(=O)(=O)c1ccc(C)cc1`, for which the Potency result in experiment [1], in experiment [2], in [5], in [6], in experiment [8] and in experiment [13] was “inactive” in each case. In addition, the Potency entry in experiment [15] is “inactive”. Also, the result in experiment [3], in experiment [4], in [7], in [9], in experiment [10] and in [11] was inactive. Besides, the outcome in [12], in experiment [14] and in [16] was inactive.

`C=CCOCC(O)CO` (configuration not stated): the outcome in experiment [3], in experiment [10], in [11], in [12], in [14] and in [16] was inactive. Further, the Potency entry in [5], in experiment [6], in experiment [8], in experiment [13] and in [15] was “inactive” throughout.

`O=C(c1ccccc1O)c1ccccc1O`: the Potency result in [1], in experiment [2], in [6], in experiment [13], in experiment [15] and in [18] was “inactive” each time. For the same compound, the outcome in [3], in [4], in experiment [7], in [9], in [11] and in [12] was inactive. Further, the outcome in experiment [14] and in experiment [16] was inactive. For the same compound, the Potency in experiment [17] was 24.1 µM (active).

Regarding `Nc1ccccn1`, the Potency entry in experiment [1], in experiment [2], in experiment [5], in [6], in experiment [8] and in experiment [13] was “inactive” in each case. Besides, the Potency result in experiment [15] and in [18] was “inactive” in each case. Besides, the result in [3], in [4], in experiment [7], in experiment [9], in [11] and in experiment [14] was inactive. Further, in experiment [16], the result was inactive.

On to `c1ccc(CCc2ccccc2)cc1`, for which the Potency result in experiment [1], in [5], in experiment [6], in [8], in [13] and in [15] was “inactive” in each case. Besides, the Potency entry in experiment [18] is “inactive”. Besides, the result in experiment [3], in [7], in experiment [10], in experiment [11], in experiment [14] and in experiment [16] was inactive.

Turning to `CC1=NS(=O)(=O)c2cc(Cl)ccc2N1`, the Potency entry in experiment [1], in experiment [2], in experiment [5], in experiment [6], in experiment [8] and in experiment [13] was “inactive” each time. For the same compound, the Potency result in experiment [15] and in experiment [18] was “inactive” each time. Further, the compound was called inactive in [3], in experiment [4], in experiment [7], in [9], in experiment [11] and in experiment [12]. Further, the compound was called inactive in experiment [19], in experiment [14] and in experiment [16].

Turning to `CCCCCC(C)N` (configuration not stated), the Potency result in experiment [1], in experiment [5], in [6], in [8], in [17] and in experiment [13] was “inactive” throughout. The Potency entry in [15] was “inactive”. In addition, the call in experiment [3], in [7], in [9], in experiment [10], in [11] and in experiment [19] was inactive. In addition, the result in experiment [14] and in [16] was inactive.

Take `CCN(Cc1ccccc1)c1ccccc1`: the Potency result in experiment [1], in experiment [6], in [13] and in experiment [18] was “inactive” throughout. Besides, the call in experiment [3], in experiment [4], in experiment [7], in [9], in experiment [10] and in experiment [11] was inactive. In addition, the compound was called inactive in experiment [14] and in experiment [16]. Besides, the Potency in experiment [5] is 21.6 µM (active); in experiment [17] it was 53.8 µM (active).

Take `CCOC(=O)C(=O)CCCCCCl`: the Potency entry in [1], in [6], in experiment [8], in experiment [17], in [13] and in experiment [15] was “inactive” throughout. Also, the Potency result in [18] was “inactive”. Further, the compound was called inactive in [3], in [4], in experiment [7], in [9], in [10] and in experiment [11]. The result in [12], in experiment [14] and in [16] was inactive.
